Results published in PubChem BioAssay (NCATS).
Inconclusive results are not listed. Entries that show only a call come without a potency. Active and inactive are the calls of the source. Unless noted, calls follow the shape of the dose curve; as a rule, active = well fitted inhibition curve with a large enough effect; inconclusive = small, poorly fitted or top-dose-only effect; inactive = no such curve, though single readings can be large or run the other way.

Assays:
[1] = qHTS to identify inhibitors of the type 1 interferon - major histocompatibility complex class I in skeletal muscle: primary screen against the NCATS Mechanism Interrogation Plate v5.0 (MIPE) Libary (AID 1347411); also: nearly all actives have a fitted effect of over 65% in size; also: potency is read from the fitted curve at half-maximal effect
How it was run: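 Seed engineered human myoblasts (HLA-B HiBit) in medium without dexamethasone containing 4 ng/ml IFN-beta; after 1 hr add compound titrations (top 46 uM final). Incubate 24 hrs at 37 C, lyse 10 min with HiBiT reagent, read luminescence.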

[2] = qHTS for inhibitors of Rabies Virus screened against the NCATS CANVASS Library (AID 1347402; calls by dose curve; also: series mostly up to about 46 µM)

SMILES | Potency [1] | outcome [2]
CC(C)[C@]12O[C@H]1[C@@H]1O[C@@]13[C@@]1(C)CCC4=C(COC4=O)[C@@H]1C[C@@H]1O[C@@]13C2=O | 131 nM (active) | 
CC1(C)CC[C@]2(NC(=O)C(C)(F)F)CC[C@]3(C)[C@H](C(=O)C=C4[C@@]5(C)C=C(C#N)C(=O)C(C)(C)[C@@H]5CC[C@]43C)[C@@H]2C1 | 1310 nM (active) | 
CC1=C(C)C(=O)OC(C(C)C2(O)CCC3C4C5OC5C5(O)CC=CC(=O)C5(C)C4CCC32C)C1 (stereo unspecified) |  | inactive
O=C1CC(c2ccc(O)cc2)Oc2cc(O)cc(O)c21 (stereo unspecified) |  | inactive
COc1cc2cc(c1Cl)N(C)C(=O)C[C@H](OC(=O)C(C)C)[C@]1(C)O[C@@H]1[C@H](C)[C@@H]1C[C@@](O)(NC(=O)O1)[C@H](OC)/C=C/C=C(\C)C2 | inactive | 
Cc1c(N)nc([C@H](CC(N)=O)NC[C@@H](N)C(N)=O)nc1C(=O)N[C@H](C(=O)N[C@@H](C)[C@H](O)[C@@H](C)C(=O)N[C@@H](C(=O)NCCc1nc(-c2nc(C(=O)NCCC[S+](C)C)cs2)cs1)[C@@H](C)O)C(O[C@H]1O[C@H](CO)[C@H](O)[C@@H](O)[C@H]1O[C@H]1O[C@H](CO)[C@@H](O)[C@H](OC(N)=O)[C@@H]1O)c1cnc[nH]1 (stereo partly specified) | inactive | 
